Measurements as given in ChEMBL document CHEMBL4888484, “Replenishing the malaria drug discovery pipeline: Screening and hit evaluation of the MMV Hit Generation Library 1 (HGL1) against asexual blood stage Plasmodium falciparum ,using a nano luciferase reporter read-out” (2022).
Values joined by “and” are separate entries in the source; they are usually repeats but may differ in a detail not shown here. Identical values can stand only once. Screen size: about 150,000 compounds; about 540 (0.36%) showed an effect of 50% or more. The sample holds strong results, similar compounds and a random draw of the others, so the mix is not that of the screen.

System: Plasmodium falciparum
Experiment: Primary screen in NF54 nanoGlo assay, in single point, at 2uM, 72h; a lower Z score goes with more inhibition
Type: functional, Erythrocyte
Settings: timepoint 72 hour

SMILES | % Inhibition | Z score | % Inhibition (2 µM)
O=C(c1csnn1)N1CCc2[nH]nc(-c3ccccc3F)c2C1 | -7% | 1.02 | 
O=C(c1cc(-c2ccco2)n[nH]1)N1CCC(N2CCC(Oc3ccccc3F)CC2)CC1 | 59% | -4.88 | 
Cc1cc(C(=O)N2CCC[C@H](C(=O)c3ccc4c5c(cccc35)CC4)C2)nc(N)n1 | -4% | 0.45 | 
CC(C)(C)OC(=O)NC1CC(NCC(O)c2ccco2)C12CCC2 (centres undefined) | 0% | 0.02 | 
COc1ccc(-c2nc3c(c(N4CCC[C@@H]4C)n2)CCOCC3)cc1 | -10% | 0.99 | 
Cc1cc(N2CC(OCc3ccccc3)C2)nc(Nc2cccc(O)c2)n1 | 91% | -12.9 | 
Cc1cc(NC(=O)c2ccccc2C(=O)c2ccc(Cl)cc2)ccc1N1CCCC1=O | -10% | 1.56 | 
O=C(Nc1cc(F)cc(F)c1)N1CC[C@H](Cc2ccncc2)C1 | -5% | 0.93 | 
Cc1ccc(S(=O)(=O)c2c(NS(=O)(=O)c3ccc(F)cc3)n(C[C@H]3CCCO3)c3nc4ccccc4nc23)cc1 | 6% | -0.71 | 
C[C@H]1Cc2ccccc2N1C(=O)Cn1cc(-c2ccn(C)n2)nn1 | 6% | -0.77 | 
FC(F)(F)c1ccc(N2CCCN(Cc3nc4ccccc4o3)CC2)nc1 | -8% | 0.8 | 
CNC(=O)[C@@H]1C[C@H](NCc2cc(OC)c(OC)c(OC)c2)CN1CC(c1ccccc1)c1ccccc1 | 54% | -11.4 | 
CCCN(CCC)C(=O)CN1CCN(Cc2ccc3c(c2)CCO3)CC1 | -11% | 1.43 | 
CC1CN(C(=O)Cc2csc(-c3cccnc3)n2)CC(C)O1 (centres undefined) | -15% | 2 | 
O=c1nc2n(nc1-c1ccccc1)C1(CCC1)Nc1ccccc1-2 | 54% | -13.48 | 
CN(C(=O)OC(C)(C)C)[C@H]1CCCN(C(=O)c2ccn(C)c(=O)c2)C1 | 3% | -0.37 | 
Cc1nn(C)c2nc3c(c(N)c12)C(=O)C[C@@H](c1ccccc1)C3 | -14% | 1.9 | 
O=C(ON1C(=O)CCC1=O)c1cc2ccccc2[nH]1 | 61% | -0.88 | 
CC1CCCC(C)N1S(=O)(=O)c1ccc(NC(=O)CCC(=O)c2ccc3c(c2)OCCO3)cc1 (centres undefined) | -4% | 0.64 | 
CC(C)(C)n1cnc(C(=O)N2CCCC23CCCCC3)n1 | 0% | -0.06 | 
COc1cccc(-c2nc(C)c(C(=O)Nc3nc(C(C)C)n[nH]3)s2)c1 | 68% | -7.28 | 
Brc1ccc(-c2csc(Cc3nc(-c4ccc(Br)cc4)cs3)n2)cc1 | -3% | 0.3 | 
Cc1nc(NC(=O)NCCn2ncnn2)sc1C | 31% | -4.22 | 
CCn1cc(C#N)c(=O)c2cc(F)c(N3CCN(Cc4ccccc4)CC3)cc21 | 68% | -7.22 | 
Cc1cccc(CNC(=O)[C@H]2CCN(c3cn[nH]c(=O)c3)C2)c1 | -12% | 1.58 | 
Cc1[nH]ncc1CCCNCc1cccc(O)c1 | 39% | -0.35 | 
COc1ccc(OC)c([C@@H]2CCCN2c2nnc(-c3ccccn3)s2)c1 | -13% | 2.07 | 

SMILES | % Inhibition | Z score | % Inhibition (2 µM)
COc1ccc(Cl)cc1C(=O)N[C@H]1CCc2nn(C)c(=O)cc2C1 | -18% | 3.11 | 
CC(=O)[C@H](C)n1nc(C2CC2)ccc1=O | -17% | 2.21 | 
O=C(Nc1cccc2cccnc12)c1csnn1 | 6% | -1.1 | 
COc1ccc(N2C(=O)c3ccccc3[C@@H]2c2cn(C)c3ccccc23)cc1 | 7% | -0.85 | 
Cc1nn(C(C)(C)C)c2nc(C3CC3)cc(C(=O)N3CCN(c4ccccc4)CC3)c12 | 7% | -1.07 | 
CCOc1ccc(CN2CCC[C@@](F)(C(=O)N3CCOCC3)C2)cc1OC | -11% | 0.93 | 
CCOC(=O)c1n[nH]cc1CNCc1cccnc1N(C)C | 4% | -0.61 | 
Cc1cc(-c2ccccc2)[n+]2ccccc2n1 | -15% | 2.36 | 
COc1ccc([N+]2=C3CCCCN3C[C@]2(O)c2ccc(Cl)cc2)cc1 |  |  | 3% and -11%
Cc1cc(C)nc(-n2nc(C)c(CCc3ccccc3)c2O)n1 | 32% | -3.67 | 
COc1cn(CC(=O)NC2CCN(Cc3ccccc3)CC2)c(CN2CCOCC2)cc1=O | 7% | -0.83 | 
NC1CCOC(C2CCCCN2S(=O)(=O)c2ccc(C(F)(F)F)s2)C1 (centres undefined) | 4% | -0.63 | 
CC1(C)C(NCC(O)COc2ccc(F)c(F)c2)[C@@H]2CCC[C@@H]21 (some centres undefined) | 61% | -6.95 | 
O=C(Nc1cccc2ccccc12)C1CCN(c2cc(-c3ccc(F)cc3)ncn2)CC1 | -2% | 0.24 | 
CC[C@@H](c1ccccn1)n1cc(-c2cc(CN(C)C)cs2)nn1 | -6% | 0.72 | 
CCCN1C(=O)c2ccccc2N2C(=O)CC[C@@]12C(=O)Nc1ccc(OC)cc1 | 88% | -16.69 | 
Nc1ncc(C(=O)N2CCC3(CCCC3)C2)s1 | 6% | -0.8 | 
NC(=O)[C@@H]1CN(Cc2ncc(C(F)(F)F)s2)CCO1 | -12% | 1.56 | 
CC(C)CC(=O)N(Cc1nccn1Cc1ccc(Cl)cc1Cl)CC1CC1 | -8% | 0.76 | 
CCNCc1cccc(Cl)c1Cl | 4% | -0.5 | 
CCc1cccc(NC(=O)N2CCN(C3=CC4=NC[C@H](C)N4C=N3)CC2)c1 | 58% | -5.02 | 
CN(C(=O)CC1(C(=O)O)CCC1)[C@H]1CCOc2ccc(Br)cc21 | 1% | -0.26 | 
Cc1ccc2c(c1)c1c(n2CCc2ccncc2)CCCN(C)C1 | 4% | -0.46 | 
O=S(=O)(c1cccc(Cl)c1)N1CCc2nc(N3CCCCC3)nc(Oc3ccccc3)c2C1 | 53% | -13.31 | 
CCn1nc(-n2cnnc2)c(NS(=O)(=O)c2ccc(C)cc2)c1C | -9% | 1.53 | 
O=C1[C@@H]2C(c3ccccc3Cl)=NO[C@@H]2C(=O)N1c1ccc2ccccc2c1 | -9% | 1.2 | 
COc1ccc(CC(=O)N2CC3(C[C@H](N4CCCCC4)CO3)C2)cc1 | -5% | 0.75 | 

SMILES | % Inhibition | Z score | % Inhibition (2 µM)
c1ccc2[nH]c(C3CCN(c4nn5cnnc5c5ccccc45)CC3)nc2c1 | -15% | 2.33 | 
C[C@@H](c1nc(C(C)(C)C)no1)N1CCN(C(c2ccccc2)c2ccccc2)CC1 | -18% | 1.54 | 
COc1ccc(C(CO)CNC2[C@@H]3CCC[C@@H]3C2(C)C)cc1 (some centres undefined) | 0% | -0.02 | 
CCN(Cc1nc(C(N)=O)no1)Cc1c(F)cccc1Cl | -6% | 1.04 | 
c1[nH]nnc1CCN1CCOC[C@@H]1CC1CCOCC1 | 5% | -1.02 | 
COc1ccc(C)c2sc(N(CCCN(C)C)C(=O)c3ccnn3C)nc12 | -7% | 1.27 | 
CC(NC(=O)NC(C)c1ccc(-c2cccnc2)cc1)c1ccncc1 (centres undefined) | 7% | -1.01 | 
COc1cccc(NC(=O)c2cc(C(=O)Nc3cccc(OC)c3)cc(N3C(=O)c4ccccc4C3=O)c2)c1 | 18% | -2.84 | 
CCCCCc1c(C)nc2[nH]n(-c3ccccc3)c(=O)c2c1O | 34% | 2.26 | 
Cc1nnc(C(C)NC(=O)C2(C)CCCN(C(=O)c3ccccc3)C2)o1 (centres undefined) | -7% | 0.99 | 
Cc1oc(-c2ccn[nH]2)cc1S(=O)(=O)Nc1cccc(Cl)c1 | 59% | -0.35 | 
CN1C(=O)C2(CCN(C(=O)CN3C(=O)OC(C)(C)C3=O)CC2)c2ccccc21 | -7% | 0.88 | 
CCC(=O)N(Cc1cccc(F)c1)c1ccc(CC(=O)NCCN2CCCC2)cc1 | -2% | 0.24 | 
Cc1ccsc1CN(Cc1cccnc1)CC(C)C | -9% | 0.87 | 
COc1ccc(-c2c(-c3cccc(OC)c3)[nH]c3c2c(=O)[nH]c(=O)n3C)cc1 | 90% | -8.97 | 
CC(C)C(=O)N(Cc1ccc(-c2ccc(Cl)cc2)o1)[C@H]1CCS(=O)(=O)C1 | 1% | -0.15 | 
C[C@]1(c2cnccn2)NC(=O)N(Cc2cc(F)ccc2OC(F)F)C1=O | -4% | 0.57 | 
CCn1nc(-c2ccc(OC)cc2F)cc1C(=O)NCCN1CCCCC1 | -17% | 2.1 | 
CN1CCCN(c2ccc3ccc(F)cc3n2)CC1 | -5% | 0.48 | 
CC(C)CCn1ccc(NC2CCN(C)CC2)n1 | -15% | 1.91 | 
Cc1c(-c2cnn(C)c2)cc(C#N)n1C(F)F | -7% | 1.32 | 
COCc1cnc(NC(=O)NC2(c3ncccn3)CCOCC2)s1 | 52% | -0.94 | 
Nc1c2c(nc3c1cnn3-c1cc(F)cc(F)c1)CCCC2=O | -9% | 1.23 | 
O=C(c1ccccc1)c1ccc(O)c(CN2CCCN(c3ccc(C(F)(F)F)cn3)CC2)c1O | 84% | -8.75 | 
Cc1ccc(N2S(=O)(=O)c3ccccc3S2(=O)=O)cc1 | 4% | -0.44 | 
CCN1CCN(c2c(CN(C(=O)NC3CCCCC3)C(C)C)c(C)nn2-c2cccc(F)c2)CC1 | -10% | 1.04 | 
